Shown are actives, neighbours in structure and some others; about 1.2% of the full set was active somewhere.
USP10 block: inhibitors of human USP10 deubiquitinase; Ubiquitin carboxyl-terminal hydrolase 10 (Homo sapiens), Q14694; purified USP10, Ub-rhodamine fluorescence, 60 min; inhibition, % at 20 µM; actives 1.1% (n = 47,000); AID 1645856, 2021
USP7 inh: inhibitors of human USP7 deubiquitinase | inhibition, % at 20 µM | actives 0.3% (n = 47,000) | Ubiquitin carboxyl-terminal hydrolase 7 (Homo sapiens), Q93009 | purified USP7, Ub-rhodamine cleavage fluorescence
UCHL1 block: inhibitors of human UCHL1 deubiquitinase | purified UCHL1, Ub-rhodamine cleavage fluorescence | Ubiquitin carboxyl-terminal hydrolase isozyme L1 (Homo sapiens), P09936 | inhibition, % at 20 µM | AID 1645859, 2021 | actives 0.2% (n = 47,000)
Numbers stand for hits; n = inactive. Rule as the data show it: active = inhibition above about 30%; inactive = the rest.

SMILES	USP10 block	USP7 inh	UCHL1 block
COc1ccc2c(Cl)c(C(=O)Nc3ccc(S(=O)(=O)N(C)Cc4ccccc4)cc3)sc2c1	42.1	n	n
CCn1nnc2cc(C(=O)NCc3ccc4c(c3)OCO4)ccc21	n	n	n
COc1ccc(C)cc1NC(=O)C1CC(=O)Nc2nc(SCc3ccccc3)nn21 (stereo unspecified)	34	n	n
Cc1ccccc1CNC(=O)c1ccc(-c2ccc(N3CCCC3)nn2)cc1	n	n	n
COc1cccc(CC(=O)N[C@@H](C)c2nc3cc(-c4ccc(F)cc4)ncn3n2)c1	n	n	n
O=C1Nc2ccccc2C(=O)N2CCCC12 (stereo unspecified)	n	n	n
O=C(Nc1ccc2c(c1)OCO2)c1[nH]nc2c1CCc1ccccc1-2	n	n	n
COc1cccc(-c2cc(C(=O)N3CC(c4nc5ccccc5[nH]4)C3)[nH]n2)c1	n	n	n
CCc1ccccc1NC(=O)CN1C(=O)C2CCCC2=Nc2ccccc21 (stereo unspecified)	34	n	n
Cc1ccc(-c2cc(C#N)c(=O)n(Cc3ccc(F)cc3)c2)cc1	n	n	n
COc1ccc(-c2cc3nc([C@H](C)NC(=O)Cc4cc(F)ccc4F)nn3cn2)cc1	37	46	n
CC(C)(C)c1ccc(C2CC(=O)C3=C(C2)Nc2ccccc2N(C(=O)CCC(=O)O)C3c2cccc([N+](=O)[O-])c2)cc1 (stereo unspecified)	33	n	n
O=c1c2ccccc2c(-c2nc(-c3cccnc3)no2)cn1-c1ccc(Cl)cc1	n	n	n
Cc1nc(-c2noc3ccc(C(=O)N4CCCC4)cc23)co1	n	n	n
Cc1cc(NC(=O)CSc2nnc(COc3ccc(Cl)cc3)o2)no1	n	n	n
CCOc1ccc(-n2c(=O)c3sccc3n(CC(=O)Nc3cccc(C)c3)c2=O)cc1	41	n	n
Cc1cc(=O)n(C)c2c(O)c3c(cc12)c(C)cc(=O)n3C	n	n	30.3
COc1cc(Cl)c(NC(=O)C2Cc3ccccc3N2C(=O)c2ccccc2)c(OC)c1 (stereo unspecified)	36	n	n
COc1cccc2cc(C(=O)Nc3nc(-c4ccncc4)cs3)oc12	47.9	48.8	n
Cn1c(COc2cccc3cccnc23)nnc1SCC(=O)c1ccc(Cl)cc1Cl	36.1	n	n
O=C(NC(Cc1ccccc1)c1nc2ccccc2[nH]1)c1ccccc1-c1ccccc1 (stereo unspecified)	n	n	n
COc1ccc(-c2cc3nc([C@@H](C)NC(=O)c4ccc5c(c4)OCO5)nn3cn2)cc1	n	n	n
CC(NC(=O)CNC(=O)c1ccc2c(c1)OCO2)c1cc2ccccc2o1 (stereo unspecified)	n	n	n
O=C(CC(c1cccc(F)c1)n1cccc1)Nc1ccc(F)c(Cl)c1 (stereo unspecified)	n	n	n
O=C(CCn1c(=O)c2ccccc2n(Cc2cccc([N+](=O)[O-])c2)c1=O)NCc1ccc2c(c1)OCO2	n	n	n
SMILES	USP10 block	USP7 inh	UCHL1 block
NS(=O)(=O)c1ccc(NC(=O)C2Oc3ccccc3NC2=O)cc1 (stereo unspecified)	n	n	n
CCOc1ccc(-n2c(SCC(=O)Nc3ccc(C)cc3)nnc2-c2c[nH]c3ccccc23)cc1	70.5	n	n
Cc1ccc2[nH]c3c(=O)n(CCC4=CCCCC4)cnc3c2c1	n	n	n
O=c1c2[nH]c3ccc(F)cc3c2ncn1Cc1cccnc1	n	n	n
Cc1cccc(NC(=O)CSCC(=O)Nc2cccc3ccccc23)c1	n	n	n
O=C(OCc1c(F)cccc1Cl)c1c2c(nc3ccccc13)CCC2	n	n	n
Cc1ccc(CNC(=O)Cn2c(=O)n(CCCC(=O)NCc3ccc(F)cc3)c(=O)c3ccccc32)cc1	44	n	n
COc1ccc(Cn2nccc2NC(=O)C(C)Oc2ccc(C)c(C)c2)cc1 (stereo unspecified)	n	n	n
Nc1ncnc2c1ncn2[C@@H]1O[C@H](CO)C[C@@H]1O	n	30	n
O=c1cc(-c2cc3ccccc3oc2=O)c2ccc(O)cc2o1	n	n	n
CN(Cc1ccccc1)S(=O)(=O)c1ccc(C(=O)Nc2ccccc2)cc1	n	n	n
C[C@@H]1Cc2cc(O)cc(O)c2C(=O)O[C@H](C)CC(=O)OC[C@@H](O)CC(=O)O[C@H](C)Cc2cc(O)cc(O)c2C(=O)O[C@H](C)CC(=O)O1	n	n	n
Cc1cc(NC(=O)c2cc(-c3cccnc3)n[nH]2)ccc1Br	38	39	n
COc1cccc(NC(=O)CSC2=NC3(CCCC3)Nc3ccccc32)c1	n	n	n
